Measurements from the supplement of paper PMC9694430.

What was measured:
Assay in all cases: thermal shift delta Tm vs DMSO control; higher = stronger stabilization (binding)
Conditions in all cases: 12.5 µM; protein concentration 2 µM
[1] = system: LOC_OS01G57100-cb003
Procedure, shortened: (§1)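 The melting temperature shift given here is a triplicate mean, measured against protein that received only DMSO. Melting temperatures came from Boltzmann fits of differential scanning fluorimetry data on E. coli-expressed, purified rice kinase domain constructs. Each 19.5 μl well contained 2 μM kinase, 100 mM potassium phosphate pH 7.5, 150 mM NaCl, 10% glycerol, 5 × SYPRO Orange and compound in DMSO. Plates were scanned from 25°C to 95°C at 0.05°C/s.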

[2] = system: LOC_OS01G60330-cb001
Procedure, shortened: as §1

[3] = system: LOC_OS01G60700-cb002
Procedure, shortened: as §1

[4] = system: LOC_OS01G63280-cb003
Procedure, shortened: as §1

[5] = system: LOC_OS01G67340-cb003
Procedure, shortened: as §1

[6] = system: LOC_OS01G70970-cb002
Procedure, shortened: as §1

[7] = system: LOC_OS02G07810-cb001
Procedure, shortened: as §1

[8] = system: LOC_OS02G08530-cb003
Procedure, shortened: as §1

[9] = system: LOC_OS02G14120-cb001
Procedure, shortened: as §1

[10] = system: LOC_OS02G17970-cb001
Procedure, shortened: as §1

[11] = system: LOC_OS02G45750-cb003
Procedure, shortened: as §1

[12] = system: LOC_OS02G54510-cb004
Procedure, shortened: as §1

[13] = system: LOC_OS03G04050-cb001
Procedure, shortened: as §1

[14] = system: LOC_OS03G12390-cb001
Procedure, shortened: as §1

[15] = system: LOC_OS03G27990-cb004
Procedure, shortened: as §1

[16] = system: LOC_OS03G50450-cb001
Procedure, shortened: as §1

[17] = system: LOC_OS03G50810-cb003
Procedure, shortened: as §1

[18] = system: LOC_OS04G35114-cb001
Procedure, shortened: as §1

[19] = system: T1, LOC_OS04G38480-cb003
T1 sequence (whole entry): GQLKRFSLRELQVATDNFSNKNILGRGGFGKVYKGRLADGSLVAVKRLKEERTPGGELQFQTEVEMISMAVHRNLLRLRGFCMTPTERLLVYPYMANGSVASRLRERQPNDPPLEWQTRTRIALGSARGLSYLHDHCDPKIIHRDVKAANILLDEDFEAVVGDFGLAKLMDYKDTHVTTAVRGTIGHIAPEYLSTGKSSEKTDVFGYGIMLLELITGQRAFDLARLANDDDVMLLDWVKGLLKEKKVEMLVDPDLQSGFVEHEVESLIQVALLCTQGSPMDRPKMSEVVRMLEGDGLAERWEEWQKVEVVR
Procedure, shortened: as §1

[20] = system: T2, LOC_OS04G41100-cb001
T2 sequence (whole entry): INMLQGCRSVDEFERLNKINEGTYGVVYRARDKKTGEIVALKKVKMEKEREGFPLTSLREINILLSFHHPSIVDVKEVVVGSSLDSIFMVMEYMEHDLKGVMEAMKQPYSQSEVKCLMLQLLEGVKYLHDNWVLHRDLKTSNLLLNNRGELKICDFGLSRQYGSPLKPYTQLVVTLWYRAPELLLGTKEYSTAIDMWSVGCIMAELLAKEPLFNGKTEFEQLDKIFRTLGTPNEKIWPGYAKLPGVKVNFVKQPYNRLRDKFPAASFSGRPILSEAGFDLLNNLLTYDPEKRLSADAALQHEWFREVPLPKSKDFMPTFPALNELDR
Procedure, shortened: as §1

| Compound | thermal shift delta Tm [1] | thermal shift delta Tm [2] | thermal shift delta Tm [3] | thermal shift delta Tm [4] | thermal shift delta Tm [5] | thermal shift delta Tm [6] | thermal shift delta Tm [7] | thermal shift delta Tm [8] | thermal shift delta Tm [9] | thermal shift delta Tm [10] | thermal shift delta Tm [11] | thermal shift delta Tm [12] | thermal shift delta Tm [13] | thermal shift delta Tm [14] | thermal shift delta Tm [15] | thermal shift delta Tm [16] | thermal shift delta Tm [17] | thermal shift delta Tm [18] | thermal shift delta Tm [19] | thermal shift delta Tm [20] |
| --- | --- | --- | --- | --- | --- | --- | --- | --- | --- | --- | --- | --- | --- | --- | --- | --- | --- | --- | --- | --- |
| CNC(=O)c1cc(Oc2ccc(NC(=O)Nc3ccc(Cl)c(C(F)(F)F)c3)cc2)ccn1 [Sorafenib] | 3.62 °C | 3.63 °C | 0.58 °C | 9.12 °C | 1.48 °C | 1.77 °C | 1.92 °C | 1.8 °C | 2.47 °C | 2.3 °C | 4.5 °C | 1.47 °C | 0.48 °C | 1.7 °C | 0.3 °C | 1.22 °C | 1.02 °C | 1.71 °C | 3.55 °C | 0.99 °C |
| c1cc(-c2cnn3cc(-c4ccc(OCCN5CCCCC5)cc4)cnc23)ccn1 [Dorsomorphin 2HCl] | -0.53 °C | 4.55 °C | 0.2 °C | 1.5 °C | 6.09 °C | 8.77 °C | 0.33 °C | 2.18 °C | 8.01 °C | -0.02 °C | 15.2 °C | 0.73 °C | 0.67 °C | 1.8 °C | 9.39 °C | 1.81 °C | 7.51 °C | 9.17 °C | 3.72 °C | 3.16 °C |
| Cc1cc2c(F)c(Oc3ncnn4cc(OC[C@@H](C)O)c(C)c34)ccc2[nH]1 | 0.81 °C | 1.36 °C | 0.76 °C | 1.5 °C | -0.11 °C | 0.52 °C | 0.7 °C | 1.17 °C | 1.77 °C | 0.7 °C | 1.84 °C | -0.24 °C | 0.46 °C | -0.04 °C | 1.01 °C | 0.21 °C | 0.22 °C | 5.26 °C | 1.05 °C | 0.62 °C |
| COc1cccc2cc(-c3nc([C@H]4CC[C@H](C(=O)O)CC4)n4ncnc(N)c34)[nH]c12 | 2.68 °C | 0.91 °C | 0.9 °C | 1.4 °C | 1.05 °C | 0.4 °C | 1.58 °C | 1.17 °C | 0.19 °C | 0.71 °C | 0.26 °C | 0.38 °C | 0.31 °C | 0.34 °C | 0.03 °C | 0.32 °C | 0.58 °C | 3.43 °C | 0.98 °C | 0.32 °C |
| O=C(O)c1ccc2c(c1)nc(Nc1cccc(Cl)c1)c1ccncc12 [Silmitasertib (CX-4945)] | 2.46 °C | 4.93 °C | 1.42 °C | 1.39 °C | 0.58 °C | 0.36 °C | 0.97 °C | 1.24 °C | 2.72 °C | 1.95 °C | 1.82 °C | 1.5 °C | 0.25 °C | 4.4 °C | 4.14 °C | 0.83 °C | 1.55 °C | 6.87 °C | 1.13 °C | 0.77 °C |
